From PubChem BioAssay (NCI)
The panel holds about 83,000 compounds, 20% with a hit somewhere; the sample as a whole holds those more often.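 The test compound was applied at a single concentration to cells in 96-well plates for 48 hours, and percent growth was recorded.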 The source made the active and inactive calls. How the source made its calls: active means growth percent below 10; inactive means the rest.

Columns and labels:
Experiment in all cases: NCI-60 one-dose screen, 48 h (100 = growth as untreated, 0 = no growth, -100 = all killed)
Conditions in all cases: 10 µM unless noted
NCI-H23 lung = tested on: NCI-H23 lung
NCI-H226 lung = tested on: NCI-H226 lung
NCI-H322M lung = tested on: NCI-H322M lung
HOP-62 NSCLC = tested on: HOP-62 NSCLC
NCI-H460 lung = tested on: NCI-H460 lung
HOP-92 NSCLC = tested on: HOP-92 NSCLC
NCI-H522 lung = tested on: NCI-H522 lung
A549/ATCC NSCLC = tested on: A549/ATCC NSCLC
786-0 renal = tested on: 786-0 renal
COLO 205 colon = tested on: COLO 205 colon
DU-145 prostate = tested on: DU-145 prostate
K-562 leukemia = tested on: K-562 leukemia
MALME-3M melanoma = tested on: MALME-3M melanoma
MDA-MB-231 breast = tested on: MDA-MB-231 breast
RXF 393 renal = tested on: RXF 393 renal
SF-268 CNS = tested on: SF-268 CNS
SF-295 CNS = tested on: SF-295 CNS
SF-539 CNS = tested on: SF-539 CNS
UACC-257 melanoma = tested on: UACC-257 melanoma
M14 melanoma = tested on: M14 melanoma

Measured: growth

C[n+]1cccc(NC(=O)c2ccc3ccc4ccc(C(=O)Nc5ccc[n+](C)c5)nc4c3n2)c1
inactive: NCI-H23 lung 32.3% | NCI-H322M lung 37.3% | HOP-62 NSCLC 21.3% | HOP-92 NSCLC 57.5% | 786-0 renal 76.2% | COLO 205 colon 75.3% | K-562 leukemia 35.8% | MALME-3M melanoma 81.4% | MDA-MB-231 breast 33.2% | RXF 393 renal 33% | SF-268 CNS 53.3% | SF-539 CNS 37.7% | UACC-257 melanoma 94.4% | M14 melanoma 53.6%
active: NCI-H226 lung 5.55% | NCI-H460 lung -7.42% | NCI-H522 lung -19% | A549/ATCC NSCLC -3.45% | DU-145 prostate 9.79% | SF-295 CNS 5.59%

N#Cc1ccc(-c2ccc(COc3ccc(CC4SC(=O)NC4=O)cc3)cc2)cc1 (stereo not given)
inactive: NCI-H23 lung 50.7% | NCI-H226 lung 86.5% | NCI-H322M lung 89.7% | HOP-62 NSCLC 67.1% | NCI-H460 lung 69.5% | HOP-92 NSCLC 66.8% | NCI-H522 lung 43.8% | A549/ATCC NSCLC 48.1% | 786-0 renal 83% | COLO 205 colon 103% | DU-145 prostate 92.6% | K-562 leukemia 28.3% | MALME-3M melanoma 59.5% | MDA-MB-231 breast 71.2% | RXF 393 renal 97.5% | SF-268 CNS 63.6% | SF-295 CNS 50.3% | SF-539 CNS 65.5% | UACC-257 melanoma 84.9% | M14 melanoma 73.4%

CC(C)=CC/C=C(/C)[C@H]1CC[C@]2(C)[C@@H]1CC[C@@H]1[C@@]3(C)CCC(=O)NC(C)(C)[C@@H]3CC[C@]12C
active: NCI-H226 lung -1.12% [100 µM] | NCI-H460 lung -16.7% [100 µM] | HOP-92 NSCLC -6.9% [100 µM] | NCI-H522 lung -58% [100 µM] | 786-0 renal -33% [100 µM] | COLO 205 colon -0.368% [100 µM] | K-562 leukemia 6.71% [100 µM] | MALME-3M melanoma -85.2% [100 µM] | MDA-MB-231 breast -35.9% [100 µM] | RXF 393 renal -72.3% [100 µM] | SF-295 CNS -22.5% [100 µM] | SF-539 CNS -92.2% [100 µM]
inactive: NCI-H23 lung 13.6% [100 µM] | NCI-H322M lung 36.1% [100 µM] | HOP-62 NSCLC 14.3% [100 µM] | A549/ATCC NSCLC 15.3% [100 µM] | DU-145 prostate 12.2% [100 µM] | SF-268 CNS 10.9% [100 µM] | UACC-257 melanoma 14.8% [100 µM] | M14 melanoma 15.7% [100 µM]

CCCCN(CCCC)CC(O)c1ccc(OCc2ccccc2)c2ccccc12 (stereo not given)
active: K-562 leukemia -4.85%
inactive: NCI-H23 lung 61.2% | NCI-H226 lung 104% | NCI-H322M lung 90% | HOP-62 NSCLC 109% | NCI-H460 lung 83.1% | HOP-92 NSCLC 76.6% | NCI-H522 lung 23.7% | A549/ATCC NSCLC 86.1% | 786-0 renal 84.6% | COLO 205 colon 87.9% | DU-145 prostate 89.6% | MALME-3M melanoma 58.6% | MDA-MB-231 breast 74.9% | RXF 393 renal 106% | SF-268 CNS 74.5% | SF-295 CNS 48.6% | SF-539 CNS 101% | UACC-257 melanoma 90.2% | M14 melanoma 72.2%

O=C1COCCN1c1ccc(NCc2cn(Cc3ccc(F)cc3)c3ccccc23)cc1
active: NCI-H226 lung -56.5% | COLO 205 colon 5.22% | RXF 393 renal -3.08%
inactive: NCI-H23 lung 58.9% | NCI-H322M lung 87.3% | HOP-62 NSCLC 62.5% | NCI-H460 lung 15.4% | HOP-92 NSCLC 68.2% | NCI-H522 lung 58.1% | A549/ATCC NSCLC 48.4% | 786-0 renal 67.1% | DU-145 prostate 81.6% | K-562 leukemia 27.7% | MALME-3M melanoma 61.5% | MDA-MB-231 breast 85.3% | SF-268 CNS 96.2% | SF-295 CNS 44.1% | SF-539 CNS 92.1% | UACC-257 melanoma 27.9% | M14 melanoma 72.7%

O=C(OCc1ccc2c(Cl)cc(Cl)c(O)c2n1)N1CCN(C(=O)c2cc3cc(F)ccc3[nH]2)CC1
active: NCI-H226 lung 2.12% | HOP-62 NSCLC 6.32% | NCI-H460 lung 1.07% | NCI-H522 lung -19.1% | DU-145 prostate -10.4% | SF-539 CNS -20.1% | M14 melanoma 7.85%
inactive: NCI-H23 lung 26.3% | NCI-H322M lung 33.5% | HOP-92 NSCLC 39.2% | A549/ATCC NSCLC 13.6% | 786-0 renal 79.2% | COLO 205 colon 85.7% | K-562 leukemia 13.3% | MALME-3M melanoma 38.2% | MDA-MB-231 breast 28.2% | RXF 393 renal 16.4% | SF-268 CNS 31.1% | SF-295 CNS 25.1% | UACC-257 melanoma 25.1%

Nc1nc(Nc2ccccc2)c2ncn(Cc3cc4c(cc3Br)OCO4)c2n1
active: NCI-H460 lung 5.33% | NCI-H522 lung -40.5% | COLO 205 colon -38.3% | MDA-MB-231 breast -5.1% | SF-539 CNS 1.84%
inactive: NCI-H23 lung 23.2% | NCI-H226 lung 29.4% | NCI-H322M lung 30.2% | HOP-62 NSCLC 11.3% | HOP-92 NSCLC 40% | A549/ATCC NSCLC 13.5% | 786-0 renal 20.3% | DU-145 prostate 18.2% | K-562 leukemia 10.2% | MALME-3M melanoma 74.7% | RXF 393 renal 22.9% | SF-268 CNS 23.8% | SF-295 CNS 14% | UACC-257 melanoma 58.3% | M14 melanoma 15.7%
